PubChem BioAssay (EPA / NIEHS)
Records with an inconclusive call do not appear. Active and inactive are the calls of the source. How the source made its calls: active means hit-call score of the fitted dose curve at least 0.9, where 1 is the maximum; inconclusive means response in the unintended direction; inactive means score below 0.9.

Biological target: Nucleoli Translocation, AR (gene 367) (UniProt P10275)
Assay: UPITT_HCI_U2OS_AR_TIF2_Nucleoli_Agonist: University of Pittsburgh U2OS Androgen Receptor-Transcriptional Intermediary Factor 2 (AR-TIF2) Agonism High Content Imaging Assay for Nucleoli Translocation (AID 2283998)
Source text: UPITT_AR_TIF2_PPIB is a cell-based, high-content imaging assay that uses U2OS, a human osteosarcoma cell line, expressing a human androgen receptor fused to red fluorescent protein and the coactivator TIF2 fused to green fluorescent protein. UPITT_HCI_U2OS_AR_TIF2_Nucleoli_Agonist is one of four assay components measured from the UPITT_AR_TIF2_PPIB assay. It is designed to make measurements of red fluorescence localized in the nucleolar region of the cell nucleus as detected with high-content fluorescent imaging.Data from the assay component UPITT_HCI_U2OS_AR_TIF2_Nucleoli_Agonist was analyzed into 1 assay endpoint. This assay endpoint, UPITT_HCI_U2OS_AR_TIF2_Nucleoli_Agonist, was analyzed in the positive analysis fitting direction relative to DMSO as the baseline of activity. Using a type of binding reporter, measures of receptor for gain-of-signal activity can be used to understand the binding at the pathway-level as it relates to the gene AR.
Daughter plates containing 2 uL of 10 mM compounds in DMSO were prepared and replicated from the 384-well Library of Pharmacologically Active Compounds (LOPAC) master plates using the Bravo outfitted with a 384-well transfer head. Aluminum adhesive plate seals were applied with an Abgene Seal-IT 100 (Rochester, NY) plate sealer, and the plates were stored at -20 C in a Matrical MatriMinistore (Spokane, WA) automated compound storage and retrieval system. For screening, LOPAC daughter plates were withdrawn from -20C storage, thawed to ambient temperature, centrifuged 1-2 min at 50 g, and the plate seals were removed before the transfer of 98 uL of serum-free tissue culture medium (SFM) into wells using the BioTek Microflo liquid handler (BioTek, Winooski, VT) to generate a 200 uM intermediate stock concentration of library compounds (2.0% DMSO). The diluted compounds were mixed by repeated aspiration and dispensation using a 384-well P30 dispensing head on the Evolution P3 (EP3) liquid handling platform (PerkinElmer, Waltham, MA) and then 5 uL of diluted compounds was transferred to the wells of assay plates. In the LOPAC screen, compounds were individually tested at a final concentration of 20 uM (0.2% DMSO). After the diluted compounds had been transferred from the daughter plates to the primary HCS assay plates, aluminum adhesive plate seals were applied and the diluted daughter plates were stored frozen at -20C. To confirm active compounds identified in the primary screen, we withdrew the LOPAC daughter plates containing the 200 uM intermediate concentration of library compounds (2.0% DMSO) from -20C storage, thawed them to ambient temperature, centrifuged them for 1-2 min at 50 g, and removed the plate seals. A work list was generated to direct the Multiprobe Janus liquid handling platform (PerkinElmer) to cherry pick 75 uL from the wells of the diluted daughter plates that were flagged active in the primary screen and to reformat these into a 384-well plate hit confirmation daughter plate. Five microliters of primary HCS active compounds was then transferred into triplicate wells of assay plates using a 384-well P30 dispensing head on the Evolution P3 (EP3) liquid handling platform (PerkinElmer). […] Daughter plates containing 2 uL of the serially diluted compounds in DMSO were prepared and replicated from the 384-well serial dilution master plates using the Bravo outfitted with a 384-well transfer head. Aluminum adhesive plate seals were applied and plates were stored at -20C. For testing in the bioassays, daughter plates were withdrawn from -20C storage, thawed to ambient temperature, centrifuged for 1-2 min at 50 g, and the plate seals were removed before the transfer of 38 uL of SFM into wells using the BioTek Microflo liquid handler (BioTek) to generate an intermediate stock concentration of library compounds ranging from 1.95 to 500 uM (5.0% DMSO). […]

Sequence of Nucleoli Translocation, AR (gene 367) (P10275 whole entry, looked up): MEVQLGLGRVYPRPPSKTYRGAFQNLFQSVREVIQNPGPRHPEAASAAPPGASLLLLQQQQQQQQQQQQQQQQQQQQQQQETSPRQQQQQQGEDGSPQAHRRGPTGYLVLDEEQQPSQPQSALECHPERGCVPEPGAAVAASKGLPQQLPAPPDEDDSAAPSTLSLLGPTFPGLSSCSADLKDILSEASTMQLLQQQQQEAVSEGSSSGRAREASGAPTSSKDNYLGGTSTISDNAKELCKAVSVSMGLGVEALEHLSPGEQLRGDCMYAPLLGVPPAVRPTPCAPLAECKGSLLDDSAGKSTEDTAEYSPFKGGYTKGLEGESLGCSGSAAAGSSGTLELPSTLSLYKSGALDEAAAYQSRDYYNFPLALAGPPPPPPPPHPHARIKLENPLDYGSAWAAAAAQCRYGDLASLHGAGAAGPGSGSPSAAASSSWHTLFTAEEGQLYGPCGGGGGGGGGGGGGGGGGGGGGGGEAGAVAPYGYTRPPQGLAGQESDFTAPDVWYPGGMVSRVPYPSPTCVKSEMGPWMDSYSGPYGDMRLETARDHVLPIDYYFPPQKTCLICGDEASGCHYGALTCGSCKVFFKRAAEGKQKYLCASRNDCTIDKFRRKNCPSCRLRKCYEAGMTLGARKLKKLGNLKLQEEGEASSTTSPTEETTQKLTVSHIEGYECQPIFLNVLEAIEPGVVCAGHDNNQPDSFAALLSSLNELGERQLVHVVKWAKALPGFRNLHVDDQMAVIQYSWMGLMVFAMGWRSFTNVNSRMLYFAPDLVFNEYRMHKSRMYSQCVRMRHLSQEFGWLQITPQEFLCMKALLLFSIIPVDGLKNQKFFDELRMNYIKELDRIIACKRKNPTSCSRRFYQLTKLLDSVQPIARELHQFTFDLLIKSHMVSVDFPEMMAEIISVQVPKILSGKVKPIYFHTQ

| Structure (SMILES) | outcome | AC50 |
| --- | --- | --- |
| CCOc1ccc(NC(C)=O)cc1 | inactive |  |
| CCC(C)(C)C1CCC(=O)CC1 | inactive |  |
| CCCCCCCCCCOC(=O)c1ccccc1C(=O)OCCCCCCCC | inactive |  |
| CCO[Si](CC)(OCC)OCC | inactive |  |
| c1ccc2c(c1)-c1ccc3ccc4cccc5cc-2c1c3c45 | inactive |  |
| CCCCCCOc1ccc(O)cc1 |  | 27.7 µM (active) |
| CC(C)(C)c1cccc(O)c1 |  | 30.6 µM (active) |
| CC1COC(=O)O1 (stereo unspecified) | inactive |  |
| CC(CCO)CC(C)(C)C (stereo unspecified) | inactive |  |
| COC(=O)c1cccc(C(=O)OC)c1 | inactive |  |
| CC(C)(CO)CO | inactive |  |
